Cytotoxicity call data for 86 compounds are collected here from the antibiotic and cytotoxicity screens of Wong et al. (2023).

Structures are written as SMILES. Out of some 39,000 compounds screened, about 1,500 (3.8%) were called active. Shown is part of a subset that was picked to be rich in actives.

The assay has as its system HSkMC (human skeletal muscle cells). As to the kind of experiment: cytotoxicity call (relative viability < 0.9). Conditions: 10 µM.
With `OCC1CCCN2CCCCC12` (stereo unspecified), the cytotoxicity call was “inactive”. The value for `Cn1ccnc1CN1CCC[C@]2(CCNC2=O)C1` was “inactive”; that for `O=C(c1ccno1)N1C[C@@H]2CCN[C@@H]2C1` was “inactive”; that for `CC(=O)O[C@H]1C[C@@H](OC(C)=O)C(C)(C)[C@@H]2C[C@@H](OC(C)=O)[C@]3(C)[C@H](CC[C@@]4(C)[C@H](c5ccoc5)C[C@H]5O[C@@]534)[C@@]12C` was “inactive”. The value for `CCCCCCCCCCCCCC(=O)O[C@@H]1[C@@H](C)[C@@]2(O)[C@@H](C=C(CO)C[C@]3(O)C(=O)C(C)=C[C@@H]23)[C@@H]2C(C)(C)[C@]12OC(C)=O` was “active”; that for `O=C1C=CC(=O)c2c(O)cccc21` was “inactive”. As to `CC(C)CCC[C@]1(C)C=Cc2c(O)c3c(c(CCC(C)C)c2O1)O[C@]12[C@H](C[C@@H]4C[C@H]1C(C)(C)O[C@]2(CC[C@@H](C)C(=O)O)[C@@H]4O)C3=O`, the cytotoxicity call is “inactive”. Consider `Cc1cnc(C(=O)N2C[C@H]3CNC[C@H]3C2)cn1`, for which the cytotoxicity call is “inactive”.

As for `NC(=O)c1cn([C@H]2O[C@@H](CO)[C@H](O)[C@@H]2O)c2ncnc(N)c12`, the cytotoxicity call was “active”. The value for `O=C1[O][SbH]23[O]C(=O)C([O]2)C2[O][SbH]4([O]C(=O)C([O]4)C1[O]3)[O]C2=O` was “inactive”; that for `Nc1c[n+](CCc2ccccc2)no1` was “inactive”.

For the compound `COC(=O)[C@@H](N)CCCNC(N)=N[N+](=O)[O-]`, the cytotoxicity call was “inactive”. Under `[N-]=[N+]=NCc1ccccc1C[C@@]1(C(=O)NCCN2CCOCC2)N=C(c2ccc(OCCCO)cc2)O[C@@H]1c1ccccc1N=[N+]=[N-]` stands “inactive”; under `CNC(=O)Oc1ccc2c(c1)C1(C)CCN(C)C1N2C` (stereo unspecified), “inactive”. Under `Cc1cc(O[C@@H]2O[C@H](CO)[C@@H](O)[C@H](O)[C@H]2O)c2c3c(c(=O)oc2c1)CCC3` stands “inactive”. For `CCCCCCCCCCCCCCCC[n+]1ccccc1.[Cl-]`, the cytotoxicity call is “active”. Consider `Cn1ncnc2c(=O)n(C)c(=O)nc1-2`, for which the cytotoxicity call is “active”. The value for `C1CCN(C[C@H]2CO[C@]3(CNCCOC3)C2)C1` was “inactive”; that for `CCOC(OCC)P(=O)(O)CCCN` was “inactive”; that for `CC(N)(Cc1ccccc1)c1ccccc1` (stereo unspecified) was “inactive”. Under `CC(=O)OC(C)(C)/C=C/C(=O)C(C)(O)[C@H]1[C@H](O)C[C@@]2(C)[C@H]3CC=C4[C@@H](C[C@H](O)C(=O)C4(C)C)[C@]3(C)C(=O)C[C@]12C` (stereo partly specified) stands “inactive”; under `CN1CCN(C(=O)CN=[N+]=[N-])CC1`, “inactive”. Under `CC(=O)N[C@@H]1[C@H](O[C@@H]2O[C@H](C[C@@H](O)[C@H]3O[C@@H](n4ccc(=O)[nH]c4=O)[C@H](O)[C@@H]3O)[C@H](O)[C@H](O)[C@H]2NC(=O)/C=C/CCCCCCCCC(C)C)O[C@@H](CO)[C@H](O)[C@H]1O` stands “inactive”; under `COC(=O)C[C@](O)(CCC(C)(C)O)C(=O)O[C@@H]1C(OC)=C[C@]23CCCN2CCc2cc4c(cc2[C@H]13)OCO4`, “active”; under `C=C(C)[C@@H]1CCC(C)=C[C@H]1c1c(OC)cc(C)cc1OC`, “inactive”. As to `COc1cc2c3cc1Oc1c(OC)c(OC)cc4c1C(Cc1cccc(c1)Oc1ccc(c(O)c1)CC3N(C)CC2)N(C)CC4.Cl.Cl` (stereo unspecified), the cytotoxicity call was “inactive”. Under `CCCCCCCCCC(=O)O[C@@H]1[C@@H](C)[C@]2(O)[C@@H](C=C(CO)C[C@]3(O)C(=O)C(C)=C[C@@H]23)[C@@H]2C(C)(C)[C@@]12OC(=O)CCCCCCCCC` stands “active”; under `C[C@@H]1CC[C@@]2(OC1)O[C@H]1C[C@H]3[C@@H]4CC=C5C[C@@H](O[C@@H]6O[C@H](CO)[C@@H](O[C@@H]7O[C@@H](C)[C@H](O)[C@@H](O)[C@H]7O)[C@H](O)[C@H]6O[C@@H]6O[C@@H](C)[C@H](O)[C@@H](O)[C@H]6O)CC[C@]5(C)[C@H]4CC[C@]3(C)[C@H]1[C@@H]2C`, “active”; under `CC1(C)S[C@@H]2[C@H](N)C(=O)N2[C@H]1C(=O)O`, “inactive”. Under `CCOC1OC2OC3(C)CCC4C(C)CCC(C1C)C24OO3` (stereo unspecified) stands “inactive”; under `CC(=O)NN1Cc2ccccc2C1=N`, “inactive”; under `NC(=O)c1ccc(N)nc1`, “inactive”.

With `CC(=O)O[C@@]12CO[C@@H]1C[C@H](O)[C@@]1(C)C(=O)[C@H](O)C3=C(C)[C@@H](OC(=O)[C@H](O)[C@@H](NC(=O)c4ccccc4)c4ccccc4)C[C@](O)([C@@H](OC(=O)c4ccccc4)[C@H]21)C3(C)C`, the cytotoxicity call was “inactive”.

On to `COC1C(O)C(C)OC(OC2CCC3(C)C4CCC5(C)C(C6=CC(=O)OC6)CCC5(O)C4CCC3(O)C2)C1O` (stereo unspecified), for which the cytotoxicity call was “inactive”.

Regarding `[N-]=[N+]=NCc1ccccc1C[C@]1(C(=O)N2CCCCC2)N=C(c2ccc(OCCCO)cc2)O[C@H]1c1ccccc1N=[N+]=[N-]`, the cytotoxicity call was “inactive”. `CCCCCCCCCCCCCCCC[N+](C)(C)C.[Br-]`: the cytotoxicity call was “active”.

Take `C=C1CC2C(CCC3(C)C(=O)CCC23)C2(C)C=CC(=O)C=C12` (stereo unspecified): the cytotoxicity call is “inactive”. With `Nc1ccccc1-c1ccccc1`, the cytotoxicity call is “inactive”. Under `CN1C(=O)NC(=O)/C(=C\C=C\c2ccco2)C1=O` stands “inactive”; under `C=C1[C@@H](C)[C@H]2[C@H](Cc3ccccc3)NC(=O)[C@]23[C@H](OC(C)=O)/C=C/[C@](C)(O)C(=O)[C@@H](C)C/C=C/[C@H]3[C@@H]1O`, “active”. Under `CCCCCC1C(=O)OC(C)C(NC(=O)c2cccc(NC=O)c2O)C(=O)OC(C)C1OC(=O)CC(C)C` (stereo unspecified) [ANTIMYCIN A (A1 shown) ] stands “inactive”; under `CCCCC(=O)N1CC[C@H]2CNC[C@H]21`, “inactive”.

As to `Cl.OC1CCCCC1N1CCC(c2ccccc2)CC1` (stereo unspecified), the cytotoxicity call is “inactive”. The value for `COc1ccc(OC(=O)N(C)C[C@@H]2OCc3ccccc3-c3c(n(C)c4ccccc34)C(=O)N([C@H](C)CO)C[C@H]2C)cc1` was “active”; that for `C[N+](C)(C)CCCl` was “inactive”.

As for `COc1ccc(OC(=O)N(C)C[C@@H]2OCc3ccccc3-c3c(n(C)c4ccccc34)C(=O)N([C@H](C)CO)C[C@@H]2C)cc1`, the cytotoxicity call was “inactive”. For the compound `C[N+](C)(C)CCCCCCCCCC[N+](C)(C)C.[Br-].[Br-]`, the cytotoxicity call was “inactive”. For `O=C1CO[C@H]2CNC[C@@H]2N1CC1CCCC1`, the cytotoxicity call is “inactive”.

Turning to `COC(=O)[C@H]1CNC(=O)C1`, the cytotoxicity call is “inactive”. The value for `CCC[C@@H](CN)c1ccc(F)cc1` was “inactive”; that for `CC1OC(OC2CC(O)C3(CO)C4C(O)CC5(C)C(C6=CC(=O)OC6)CCC5(O)C4CCC3(O)C2)C(O)C(O)C1O.O.O.O.O.O.O.O.O` (stereo unspecified) was “active”; that for `CC(=O)OC1CCC2(C)C(=CCC3C4CCC(=O)C4(C)CCC32)C1` (stereo unspecified) was “inactive”. Under `C=C(C)C1Cc2c(ccc3c2OC2COc4cc(OC)c(OC)cc4C2C3=O)O1` (stereo unspecified) stands “inactive”; under `Cc1ccc(OC(=O)N(C)C[C@@H]2OCc3ccccc3-c3c(n(C)c4ccccc34)C(=O)N([C@H](C)CO)C[C@H]2C)cc1`, “inactive”; under `CC(=O)O[C@H]1C[C@H](O[C@H]2[C@@H](O)C[C@H](O[C@H]3[C@@H](O)C[C@H](O[C@H]4CC[C@@]5(C)[C@@H](CC[C@H]6[C@@H]5C[C@@H](O)[C@]5(C)[C@@H](C7=CC(=O)OC7)CC[C@]65O)C4)O[C@@H]3C)O[C@@H]2C)O[C@H](C)[C@H]1O[C@@H]1O[C@H](CO)[C@@H](O)[C@H](O)[C@H]1O`, “active”. In the case of `CC(=O)[C@]12[C@@H]3CC=C[C@H]1N2CC3` (stereo partly specified), the cytotoxicity call was “inactive”.

On to `NCCc1ccncc1`, for which the cytotoxicity call was “inactive”. As for `Nc1ccc2c(c1)Cc1ccccc1-2`, the cytotoxicity call was “inactive”.

On to `CO[C@H]1C[C@H](O[C@H]2CC[C@]3(C=O)[C@H]4CC[C@]5(C)[C@@H](C6=CC(=O)OC6)CC[C@]5(O)[C@@H]4CC[C@]3(O)C2)O[C@H](C)[C@H]1O`, for which the cytotoxicity call is “active”.

Take `Cc1ccc2c(CCN)c(C)n(C)c2c1`: the cytotoxicity call is “inactive”. The value for `C=C(C)[C@H]1CN[C@H](C(=O)O)[C@H]1CC(=O)O` was “inactive”; that for `C[C@@H]1C(=O)O[C@H]2[C@H](O)[C@@]34[C@@H]5OC(=O)[C@@]3(O[C@@H]3OC(=O)[C@H](O)[C@@]34[C@H](C(C)(C)C)[C@H]5O)[C@@]12O` was “inactive”. Under `CO[C@H]1[C@@H](O)C[C@@H](O[C@H]2[C@@H](O)C[C@@H](O[C@H]3[C@@H](O)C[C@@H](O[C@H]4CC[C@@]5(C)[C@@H](CC[C@H]6[C@@H]5C[C@@H](O)[C@@]5(C)[C@H](C7=CC(=O)OC7)CC[C@@]65O)C4)O[C@@H]3C)O[C@@H]2C)O[C@@H]1C` stands “active”; under `COC1C(O)C(C)OC(OC2CCC3(C=O)C(CCC4C3CCC3(C)C(C5=CC(=O)OC5)CCC43O)C2)C1O` (stereo unspecified), “active”; under `O=c1cccc2n1C[C@H]1CNC[C@H]2C1`, “inactive”. The value for `NSC(=S)N1CCCC1` was “inactive”; that for `O=c1[nH]c(=O)n(Cl)c(=O)n1Cl` was “inactive”; that for `CCO[C@H]1[C@H]2CC[C@@H]1NC2` was “inactive”.

With `CC(=O)OC1CCC2(C)C(CCC3C2CCC2(C)C(C4=CC(=O)OC4)C(OC(C)=O)CC32O)C1` (stereo unspecified), the cytotoxicity call is “active”. For the compound `COc1ccc(OC(=O)N(C)C[C@H]2OCc3ccccc3-c3c(n(C)c4ccccc34)C(=O)N([C@@H](C)CO)C[C@H]2C)cc1`, the cytotoxicity call was “inactive”. Regarding `O/N=C1\CN2CCC1CC2`, the cytotoxicity call was “inactive”. Turning to `C=CCN1C(=O)NC(=O)/C(=C/c2ccco2)C1=O`, the cytotoxicity call was “active”. Under `NCCN1CCN(c2ccc(F)cc2)CC1` stands “inactive”; under `CNC(=O)Oc1ccc2c(c1)C1(C)CCN(C)C1N2C.O=S(=O)(O)O` (stereo unspecified), “inactive”; under `CC1(C)[C@@H](C=C(Br)Br)[C@@H]1C(=O)O[C@@H](C#N)c1cccc(Oc2ccccc2)c1`, “inactive”. As for `Cl.c1ccc2c(c1)OCC(C1=NCCN1)O2` (stereo unspecified), the cytotoxicity call is “inactive”.

For the compound `NC1(c2ccc(Cl)cc2)CC1`, the cytotoxicity call was “inactive”.

Turning to `Br.COC(=O)C1=CCCN(C)C1`, the cytotoxicity call was “inactive”. Under `CCC1(O)C(=O)OCc2c1cc1n(c2=O)Cc2cc3ccccc3nc2-1` (stereo unspecified) stands “inactive”; under `CC(C)CC1C(=O)N2CCCC2C2(O)OC(NC(=O)C3C=C4c5cccc6[nH]c(Br)c(c56)CC4N(C)C3)(C(C)C)C(=O)N12.CS(=O)(=O)O` (stereo unspecified), “inactive”.

For `CN[C@@H](C)Cc1cnccn1`, the cytotoxicity call is “inactive”. The value for `CO[C@@H]1C[C@@H](C[C@H]2CC[C@H](C)[C@H]([C@@H](C)C(=O)O)O2)O[C@]2(O[C@](C)([C@H]3CC[C@@](C)([C@H]4O[C@@H]([C@H]5O[C@@](O)(CO)[C@H](C)C[C@@H]5C)C[C@@H]4C)O3)C[C@H]2C)[C@@H]1C` was “active”; that for `CC1=C[C@H]2[C@]3(O)[C@H](C=C(CO)C[C@]2(O)C1=O)[C@H]1C(C)(C)[C@@]1(O)[C@H](O)[C@@H]3C` was “inactive”. `CCC(COC(=O)c1cc(OC)c(OC)c(OC)c1)(c1ccccc1)N(C)C.O=C(O)C=CC(=O)O` (stereo unspecified): the cytotoxicity call was “inactive”. Consider `C[C@@H]1CN([C@@H](C)CO)C(=O)c2c(c3ccccc3n2C)-c2ccccc2CO[C@@H]1CN(C)C(=O)Oc1ccccc1`, for which the cytotoxicity call is “inactive”. The value for `O=[As]O[As]=O` (stereo unspecified) was “inactive”.
